Among the test systems are NCI-H23 lung; NCI-H226 lung; HOP-62 NSCLC; NCI-H460 lung; HOP-92 NSCLC; A549/ATCC NSCLC; 786-0 renal; COLO 205 colon; NCI-H522 lung.
Common to all, as to assay: NCI-60 one-dose screen, 48 h (100 = growth as untreated, 0 = no growth, -100 = all killed)
What all share (conditions): 10 µM unless noted

From PubChem BioAssay (NCI) come the findings set out here.

SMILES strings stand for the structures. Compounds without any hit were thinned out: in the full panel of roughly 83,000, 20% have a hit.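 Plates (96-well) were seeded with cells, treated with compound at one concentration, and incubated for 48 hours before percent growth was determined.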 A number with no mark means an inactive call. Active and inactive are the calls of the source. The calls were made as follows: active = growth percent below 10; inactive = the rest.

In the case of `Clc1ccccc1-c1cnn2cc(-c3ccccc3)cnc12`, the growth in the test with NCI-H23 lung is 90.3%; in the test on NCI-H226 lung, 83.2%; in the test on HOP-62 NSCLC it was 86%; with NCI-H460 lung, 75.3%; in the test on HOP-92 NSCLC it was 82.9%; in the test on A549/ATCC NSCLC, 70.5%. The growth is 76.7% in the test on 786-0 renal and 91.8% in the test on COLO 205 colon.
`OCCNCCNC(Cc1ccc(Cl)cc1)c1ccccc1` (centres undefined): the growth in the test on NCI-H23 lung is 96.2%; in the test on NCI-H226 lung, 98.1%; with HOP-62 NSCLC, 72.2%; in the test with NCI-H460 lung, 107%; with HOP-92 NSCLC it was 38.4%; with A549/ATCC NSCLC it was 88.1%. Besides, the growth was 57.5% in the test on 786-0 renal and 70% in the test on COLO 205 colon.
In the case of `CNC1=CC(=O)c2c(C(=O)OC)c(C)[n+]([O-])c(C)c2C1=O`, the growth is 40% in the test on NCI-H23 lung; 82.1% in the test on NCI-H226 lung; 97.9% in the test with HOP-62 NSCLC; 28.2% in the test with NCI-H460 lung; 106% with HOP-92 NSCLC; 23.3% in the test on NCI-H522 lung. Moreover, the growth is 55.3% in the test on A549/ATCC NSCLC, 97.9% with 786-0 renal and 8.07% (active) in the test on COLO 205 colon.
`Cc1ccc(S(=O)(=O)OCCCOS(=O)(=O)c2ccc(C)cc2)cc1`: the growth was 105% with NCI-H23 lung; 107% in the test on NCI-H226 lung; 96.5% in the test with NCI-H460 lung; 77.4% in the test on HOP-92 NSCLC; 89% in the test with NCI-H522 lung; 93.4% in the test with A549/ATCC NSCLC. The growth is 90.8% in the test with 786-0 renal and 110% in the test on COLO 205 colon.
Consider `CN1CCN(C(=S)SCCCCOc2cc(=O)oc3ccccc23)CC1`, for which the growth was 80.9% with NCI-H23 lung; 67.1% with NCI-H226 lung; 79.6% in the test on HOP-62 NSCLC; 93.5% in the test with NCI-H460 lung; 67.5% in the test with HOP-92 NSCLC; 63.6% with NCI-H522 lung. The values for the growth in the test with A549/ATCC NSCLC, with 786-0 renal and in the test with COLO 205 colon were 84.5%, 96.9% and 86.4%, respectively.
Consider `O=C(CCCCCCN1CC(=O)N2[C@H](c3ccc(Br)cc3)c3[nH]c4ccccc4c3C[C@@H]2C1=O)NO`, for which the growth in the test with NCI-H23 lung was 53%; in the test with NCI-H226 lung, 80.2%; in the test on HOP-62 NSCLC it was 52.2%; in the test with NCI-H460 lung it was 44.7%; with HOP-92 NSCLC, 31.3%; with NCI-H522 lung it was 26.9%. Further, the growth was 80% in the test with A549/ATCC NSCLC, 89.1% in the test with 786-0 renal and 38.7% in the test with COLO 205 colon.
As to `O=C(N/N=C\c1ccccc1S(=O)(=O)O)N/N=C/c1ccccc1S(=O)(=O)O`, the growth with NCI-H23 lung was 102%; in the test on NCI-H226 lung, 105%; in the test with HOP-62 NSCLC it was 101%; with NCI-H460 lung, 98.5%; in the test with HOP-92 NSCLC, 96.8%; with NCI-H522 lung, 98.5%. The values for the growth in the test with A549/ATCC NSCLC, with 786-0 renal and in the test with COLO 205 colon were 97.9%, 95% and 106%, respectively.
`O=C(CCSc1nnc2n(Cc3ccccc3)c(=O)c3c4c(sc3n12)CCCC4)N1CCN(c2ccccc2)CC1`: the growth with NCI-H23 lung was 102%; in the test on NCI-H226 lung it was 100%; with HOP-62 NSCLC, 103%; in the test on NCI-H460 lung, 102%; with HOP-92 NSCLC, 94%; in the test with NCI-H522 lung, 104%. Moreover, the values for the growth in the test on A549/ATCC NSCLC, with 786-0 renal and in the test with COLO 205 colon were 104%, 102% and 102%, respectively.
On to `CCCCCCCCCCCCCCCCCC1=NC(C)(C)CN1CC(C)O` (centres undefined), for which the growth in the test on NCI-H23 lung is 84.8%; in the test with NCI-H226 lung it was 102%; in the test on HOP-62 NSCLC, 85.2%; in the test on NCI-H460 lung, 4.24% (active); in the test with HOP-92 NSCLC, 43.6%; in the test with NCI-H522 lung it was 25.8%. Further, the growth in the test on A549/ATCC NSCLC was 19.1%; in the test with 786-0 renal, 83.9%; with COLO 205 colon, 34%.
Take `Cc1ccc(NC(=O)Cn2c(Br)nc3c2c(=O)n(C)c(=O)n3C)cc1`: the growth in the test on NCI-H23 lung was 22.7%; in the test with NCI-H226 lung, -13.2% (active); with HOP-62 NSCLC it was 6.37% (active); in the test on NCI-H460 lung, 14.6%; with HOP-92 NSCLC, -2.3% (active); in the test on NCI-H522 lung it was 62.6%. The growth with A549/ATCC NSCLC is 27.1%; in the test with 786-0 renal, -67.1% (active); in the test with COLO 205 colon it was 19.5%.
For the compound `Cc1c(Cl)cccc1C(=O)Nc1nc2c(s1)CN(C(=O)c1ccc(C(F)(F)F)cc1)CC2`, the growth in the test on NCI-H23 lung is 33.7%; in the test with NCI-H226 lung, 50.9%; in the test with HOP-62 NSCLC, 41.8%; in the test on NCI-H460 lung it was 0.935% (active); with HOP-92 NSCLC, 35.9%; in the test with NCI-H522 lung, 11.4%. In addition, the figures for the growth with A549/ATCC NSCLC, in the test with 786-0 renal and with COLO 205 colon were 25.5%, 40.3% and 6.86% (active), respectively.
In the case of `N#Cc1ccc(O)c(C2=NCC(Cc3ccccc3)O2)c1` (centres undefined), the growth in the test with NCI-H23 lung was 54.5%; in the test with NCI-H226 lung, 65.9%; in the test on HOP-62 NSCLC, 24.1%; in the test on NCI-H460 lung it was 23.5%; in the test on HOP-92 NSCLC, 65%; with NCI-H522 lung, -17.5% (active). In addition, the growth was 35.8% in the test on A549/ATCC NSCLC, 38.7% in the test on 786-0 renal and 60.7% with COLO 205 colon.
For the compound `O=C(C1CCCCC1)[C@@H]1[C@]2(C(=O)NC3CCCCC32)[C@@H]2CCCN2[C@@]12C(=O)NC1CCC(Cl)CC12` (some centres undefined), the growth in the test on NCI-H23 lung is -81.4% [100 µM] (active); in the test on NCI-H226 lung, -55.1% [100 µM] (active); with HOP-62 NSCLC it was -73.2% [100 µM] (active); in the test with NCI-H460 lung it was -77.2% [100 µM] (active); in the test with HOP-92 NSCLC, -89.9% [100 µM] (active); with NCI-H522 lung, -81.7% [100 µM] (active). Further, the results for the growth in the test with A549/ATCC NSCLC, with 786-0 renal and with COLO 205 colon were -82.9% [100 µM] (active), -80.8% [100 µM] (active) and -80.8% [100 µM] (active), respectively.
`COc1ccc2cc(-c3ccnc4c(N=Nc5ccc(Cl)cc5)c(N)nn34)ccc2c1`: the growth in the test on NCI-H23 lung was 108%; in the test on NCI-H226 lung it was 90.2%; in the test with HOP-62 NSCLC it was 94.4%; with NCI-H460 lung, 100%; in the test with HOP-92 NSCLC, 98.7%; with NCI-H522 lung, 95.6%. For the same compound, the growth in the test on A549/ATCC NSCLC is 81.9%; with 786-0 renal it was 106%; with COLO 205 colon it was 110%.
For the compound `COc1ccc(-c2nn(-c3ccccc3)cc2/C=C/C(=O)NNC(=O)Nc2ccc(C)cc2)cc1`, the growth is 102% in the test with NCI-H23 lung; 97.2% in the test with NCI-H226 lung; 102% with HOP-62 NSCLC; 102% in the test on NCI-H460 lung; 102% with HOP-92 NSCLC; 89.4% in the test on NCI-H522 lung. For the same compound, the results for the growth with A549/ATCC NSCLC, in the test on 786-0 renal and in the test on COLO 205 colon were 94.8%, 101% and 103%, respectively.
Consider `CCN1C(=O)N(CC)C2C1NN=c1s/c(=C\c3ccc[nH]3)c(=O)n12` (centres undefined), for which the growth in the test with NCI-H23 lung was 42.9%; with NCI-H226 lung it was 68%; in the test with HOP-62 NSCLC, 25.9%; with NCI-H460 lung it was 4.38% (active); in the test with HOP-92 NSCLC, 54.2%; in the test with NCI-H522 lung, -15.6% (active). Further, the growth in the test on A549/ATCC NSCLC was 7.44% (active); in the test with 786-0 renal it was 31%; in the test with COLO 205 colon, 4.65% (active).
As for `C#CCOc1cccc(-c2ncnc3cc(NC(=O)C=C)ccc23)c1`, the growth was 69% in the test on NCI-H23 lung; 69.9% in the test with NCI-H226 lung; 36.4% with HOP-62 NSCLC; 29.1% in the test with NCI-H460 lung; 14.9% with HOP-92 NSCLC; 10.5% in the test on NCI-H522 lung. Also, the growth with A549/ATCC NSCLC was 44.5%; in the test with 786-0 renal, 29.9%; in the test with COLO 205 colon, 24.4%.
As to `O=C(Cc1ccc(/C=C/C(=O)c2ncc[nH]2)cc1)Nc1cc(C(F)(F)F)cc(C(F)(F)F)c1`, the growth is 93.9% in the test with NCI-H23 lung; 103% in the test on NCI-H226 lung; 106% with HOP-62 NSCLC; 93.7% in the test with NCI-H460 lung; 116% in the test with HOP-92 NSCLC; 96.6% in the test with NCI-H522 lung. Besides, the growth in the test on A549/ATCC NSCLC is 81.1%; in the test with 786-0 renal it was 52.2%; in the test with COLO 205 colon, 102%.
